Mtb bLac sens: beta-lactam sensitization of Mtb H37Rv, H37Rv; M. tuberculosis H37Rv growth with meropenem, percent inhibition; inhibition, % at 25 µM; 330,000 compounds, 0.27% hits; AID 434955, 2010;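 also: growth measured after seven days incubation then overnight dye step; 0% = bacteria only wells and 100% = bacteria with antibiotic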
Rv3671c inh: Rv3671c serine protease inhibitors, primary screen, biochemical, fluorescence polarization, M. tuberculosis H37Rv; inhibition, % at 5.96 µM; AID 2606, 2010; 320,000 compounds, 0.048% hits; P9WHR9; in the data active = inhibition above about 38%;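 also: extracellular domain of Rv3671c used as enzyme; 0% = enzyme with DMSO and 100% = no enzyme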
Target sequence (P9WHR9 whole entry, looked up, the tested form may be a part): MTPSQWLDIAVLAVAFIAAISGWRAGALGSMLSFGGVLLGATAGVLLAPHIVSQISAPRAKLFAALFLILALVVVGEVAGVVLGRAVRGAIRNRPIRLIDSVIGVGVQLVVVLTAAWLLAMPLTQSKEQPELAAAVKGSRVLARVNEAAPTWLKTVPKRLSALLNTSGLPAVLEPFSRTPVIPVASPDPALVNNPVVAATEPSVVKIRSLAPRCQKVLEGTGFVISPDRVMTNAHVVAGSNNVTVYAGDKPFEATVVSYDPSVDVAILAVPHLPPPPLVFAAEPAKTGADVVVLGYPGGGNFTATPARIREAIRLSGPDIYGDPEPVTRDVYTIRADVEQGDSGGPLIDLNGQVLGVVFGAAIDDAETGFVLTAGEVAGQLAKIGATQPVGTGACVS
SSB-PriA inh: inhibitors of Klebsiella pneumoniae PriA binding to SSB C-terminal tail, primary screen, biochemical, AlphaScreen. 430,000 compounds, 0.6% hits. PriA–SSB C-terminal tail interaction (Klebsiella pneumoniae). AlphaScreen SSBct-PriA binding, biotinylated peptide. inhibition, % at 33 µM; in the data active = inhibition mostly above about 37%, no sharp cut-off; inactive = mostly below about 20%;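 also: plate controls were negative control peptide for no effect and reference peptide for full effect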
UGM FP inh: M. tuberculosis UGM enzyme inhibitors, primary screen, biochemical, fluorescence polarization, single point. UDP-galactopyranose mutase (Mycobacterium tuberculosis (strain ATCC 25618 / H37Rv)), …. purified UGM, fluorescence polarization probe displacement. inhibition, % at 10 µM. 320,000 compounds, 0.06% hits. AID 504406, 2011; in the data active = inhibition above about 10%, passing the limit was not always enough; inconclusive = no clear call, values can overlap the other calls
RecA splice inh: Mtb RecA intein splicing inhibitors, primary screen, biochemical, fluorescence, HTS | Protein RecA (Mycobacterium tuberculosis (strain ATCC 25618 / H37Rv)), P9WHJ3 | cell-free RecA intein splicing | inhibition, % (no concentration beside the values) | 290,000 compounds, 0.75% hits | AID 2221, 2009; in the data active = inhibition above about 30%; inconclusive = no clear call, values can overlap the other calls;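 also: 0% = vehicle wells and 100% = reference inhibitor control wells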
GFP chromo cs: counter-screen: blocks GFP chromophore formation, dose response, counter-screen, biochemical, fluorescence, homogeneous. shares compounds with RecA splice inh. cell-free GFP chromophore formation. EC50, µM. 2,100 compounds, 83% hits. AID 434968, 2010
Active calls of the source: *; ? = inconclusive; . = no result given; ! = not active in a repeat. A selection: hits, their analogues and other compounds. The true share with any hit is near 1.1%. Unless noted, no rule for the calls is given here.

SMILES	Mtb bLac sens	Rv3671c inh	SSB-PriA inh	UGM FP inh	RecA splice inh	GFP chromo cs
c1cc2c(cc1Nc1nc(Nc3ccc4c(c3)OCO4)nc(N3CCOCC3)n1)OCO2	.	.	20	.	.	.
CCOc1ccc(C(=O)Cn2cc(-c3nc(-c4ccccc4Cl)no3)ccc2=O)cc1	.	.	2	.	.	.
COc1cccc(/C=C2\SC(=S)N(CCCC(=O)N(CCO)c3ccccc3)C2=O)c1	2	-2	21	1	37*	32*
CN1CCN(C(c2ccc(Cl)cc2)c2cc(Cl)c3cccnc3c2O)CC1 (stereo unspecified)	63	3	35	-3	79*	31*
O=C(C/C=N\OCc1c(Cl)cccc1Cl)Oc1ccc(Cl)cc1Cl	-6	-1	.	-3	45*	27*
O=Nc1cc(CN2CCOCC2)c(O)c2ncccc12	.	.	28	.	.	.
COc1ccc(F)cc1S(=O)(=O)NCc1cc(C2CC2)n(C2CCCC2)n1	.	.	-9	.	.	.
CCc1ccccc1NC(=O)CSc1nccn2nc(-c3ccc(F)cc3)cc12	.	.	-16	.	.	.
CCOC(=O)CNC(=O)C1CN(S(=O)(=O)C2CC2)C1	.	.	-13	.	.	.
CC(C)[C@H](NC(=O)Nc1ccc(Oc2ccccc2)cc1)C(=O)O	-7	-10	-9	-4	62*	>38
O=C(CCc1ccccc1)NN=CC1CC=CCC1 (stereo unspecified)	.	.	8	.	.	.
CCC(CC)C(=O)NCc1ccc2c(c1)cc(C)n2C	8	-9	-14	1	31*	>38
ClCc1nnc(-c2cc3c(s2)CCCC3)o1	.	.	-5	.	39*	28*
Cc1cccc(NC(=S)N/N=C/c2ccc([N+](=O)[O-])s2)c1	84	-4	.	-2	-14	.
Cn1c(SCC(=O)NCC2CCCO2)ncc(C(=O)Nc2ccc(Cl)cc2)c1=O (stereo unspecified)	74	4	-21	-1	54*	>38
CC1=C(C(=O)OC(C)C)C2(O)C(=O)c3ccccc3C2(O)N1 (stereo unspecified)	-6	-74	-13	0	32*	27*
Cn1c(SCC(=O)NCC2CCCO2)ncc(C(=O)Nc2ccc(F)cc2)c1=O (stereo unspecified)	54	1	1	2	39*	0.89*
Cc1[nH][nH]c(=O)c1C(c1c(C)[nH][nH]c1=O)c1cn(Cc2ccccc2Cl)c2ccccc12	.	.	12	.	99*	0.51*
COc1ccc(C=NNC(=O)c2cccs2)c2ccccc12	.	.	-13	.	.	.
COc1ccccc1C(C)Nc1ccc(S(=O)(=O)N2CCCC2)cc1[N+](=O)[O-] (stereo unspecified)	.	.	48	.	.	.
CC1CC(=O)c2c(cc3c(-c4c(O)cc(O)c5c(O)c6c(cc45)OC(C)CC6=O)c(O)cc(O)c3c2O)O1 (stereo unspecified)	14	35	-4	5	96*	2.5*
CCOc1cc(/C=N\NC(=O)OC(C)(C)C)ccc1OC(=O)c1ccco1	-2	7	.	1	31*	>38
O=C(O)c1cccc(NC2=C(n3nnc4ccccc43)C(=O)c3ccccc3C2=O)c1	7	-52	-8	2	78*	1.9*
O=C(O)CC1SC(=NN=Cc2ccc(-c3ccccc3[N+](=O)[O-])o2)NC1=O (stereo unspecified)	.	.	-2	.	.	.
CCc1ccc(N/C(SC)=C(/C#N)C(N)=O)cc1	-4	-3	-4	2	2	.
CCc1nc(SCC(=O)N2CCN(c3ccccc3)CC2)c2oc3ccccc3c2n1	3	-11	-18	1	32*	>38
CC(=O)c1ccc(OC(=O)c2cccs2)cc1	22	5	-2	1	35*	>38
CCCCn1c(NS(=O)(=O)c2ccccc2)c(S(=O)(=O)c2ccc(C)cc2)c2nc3ccccc3nc21	-1	-209	58*	0	76*	?
CON=CC(c1ccc(Cl)nc1)S(=O)(=O)c1ccccc1 (stereo unspecified)	.	.	0	.	.	.
